# About 8,800 targets were measured; listed, in parts, are those with a hit and a random draw of the rest. About 0.5% of all pairs of compound and target were hits. A number with no mark means an inactive call.
# Tests used:
# Test in all cases: log2 fold change, soluble protein after heating vs DMSO (PISA); higher = thermal stabilisation; K562 lysate, 10 uM; active = over 0.2 and 3.5 SD of the protein, either way, in both replicates (recomputed)
# ibrutinib = compound: C=CC(=O)N1CCC[C@@H](n2nc(-c3ccc(Oc4ccccc4)cc3)c3c(N)ncnc32)C1 [ibrutinib]
# In short: (§1)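 Pellets of K562 cells were dounce-homogenised in PBS pH 7.4 with 1 mM MgCl2, and the crude extract was held at 1 mg/mL protein for a 30 min treatment with 10 μM compound. Aliquots were heated for 3 min over 48°C-58°C and pooled before NP-40 was added to 0.5% at 4°C. The supernatant from 21,000xg for 90 min was quantified by TMTpro 16plex LC-MS/MS with channel sums equalised. Values are reported from duplicates as log-two fold change in thermal stability relative to solvent controls.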
# [1] = compound: CC(=O)c1cnc2ccc(-c3cc(Cl)c(O)c(Cl)c3)nc2c1N[C@H]1CC[C@H](CN(C)C)CC1
# In short: as §1
# ralimetinib = compound: CC(C)(C)Cn1c(N)nc2ccc(-c3[nH]c(C(C)(C)C)nc3-c3ccc(F)cc3)nc21 [ralimetinib]
# In short: as §1
# [2] = compound: CC(C)(O)CC(=O)NCCn1ccc2ncnc(Nc3ccc(Oc4cccc(C(F)(F)F)c4)c(Cl)c3)c21
# In short: as §1
# [3] = compound: CC(C)C1=C2N=C(C=C(N2N=C1)NCC3=CC=CC=C3)NCCCCCCN
# In short: as §1
# [4] = compound: CC1=C(C(CC(=O)N1)C2=CC=C(C=C2)C(F)(F)F)C(=O)NC3=C(C=C4C(=C3)C=NN4)F
# In short: as §1
# [5] = compound: CC1=C(C2=C(C=C1)C(=O)C3=CC=CC=C3N2CCCN)C
# In short: as §1
# [6] = compound: CC1=C(C=C(C=C1)NC(=O)C2=CC(=CC=C2)C(C)(C)C#N)NC3=CC4=C(C=C3)N=CN(C4=O)C
# In short: as §1
# [7] = compound: CC1=C(C=C(C=C1)NC(=O)C2=CC(=CC=C2)N(C)C)NC(=O)C3=CC=C(C=C3)O
# In short: as §1
# [8] = compound: CC1=CC=C(C=C1)SC2=C3C=C(SC3=CN=C2)C(=O)N
# In short: as §1
# vemurafenib = compound: CCCS(=O)(=O)Nc1ccc(F)c(C(=O)c2c[nH]c3ncc(-c4ccc(Cl)cc4)cc23)c1F [vemurafenib]
# In short: as §1
# [9] = compound: CCCS(=O)(=O)Nc1ccc(F)c(C(=O)c2c[nH]c3ncc(Cl)cc23)c1F
# In short: as §1
# barasertib = compound: CCN(CCCOc1ccc2c(Nc3cc(CC(=O)Nc4cccc(F)c4)[nH]n3)ncnc2c1)CCOP(=O)(O)O [barasertib]
# In short: as §1
# [10] = compound: CC[C@@H]1C(=O)N(C)c2cnc(Nc3ccc(C(=O)NC4CCN(C)CC4)cc3OC)nc2N1C1CCCC1
# In short: as §1
# volasertib = compound: CC[C@@H]1C(=O)N(C)c2cnc(Nc3ccc(C(=O)N[C@H]4CC[C@H](N5CCN(CC6CC6)CC5)CC4)cc3OC)nc2N1C(C)C [volasertib]
# In short: as §1
# [11] = compound: CCn1c(C(=O)N(C2CC2)C2CC2)cc2c3c(ncn3C)c(Nc3cc(C)n(C)n3)nc21
# In short: as §1
# [12] = compound: CCn1cc(-c2ccnc3[nH]c(-c4cccc(CN(C)C)c4)cc23)c(-c2ccc(NC(=O)N(C)C)cc2)n1
# In short: as §1
# [13] = compound: CN1CCC(CNc2ccc3ncc(-c4cccc(OC(F)(F)F)c4)n3n2)CC1
# In short: as §1
# saracatinib = compound: CN1CCN(CCOc2cc(OC3CCOCC3)c3c(Nc4c(Cl)ccc5c4OCO5)ncnc3c2)CC1 [saracatinib]
# In short: as §1
# sotrastaurin = compound: CN1CCN(c2nc(C3=C(c4c[nH]c5ccccc45)C(=O)NC3=O)c3ccccc3n2)CC1 [sotrastaurin]
# In short: as §1
# UniProt Q15021, sequence (Q15021 whole entry, looked up): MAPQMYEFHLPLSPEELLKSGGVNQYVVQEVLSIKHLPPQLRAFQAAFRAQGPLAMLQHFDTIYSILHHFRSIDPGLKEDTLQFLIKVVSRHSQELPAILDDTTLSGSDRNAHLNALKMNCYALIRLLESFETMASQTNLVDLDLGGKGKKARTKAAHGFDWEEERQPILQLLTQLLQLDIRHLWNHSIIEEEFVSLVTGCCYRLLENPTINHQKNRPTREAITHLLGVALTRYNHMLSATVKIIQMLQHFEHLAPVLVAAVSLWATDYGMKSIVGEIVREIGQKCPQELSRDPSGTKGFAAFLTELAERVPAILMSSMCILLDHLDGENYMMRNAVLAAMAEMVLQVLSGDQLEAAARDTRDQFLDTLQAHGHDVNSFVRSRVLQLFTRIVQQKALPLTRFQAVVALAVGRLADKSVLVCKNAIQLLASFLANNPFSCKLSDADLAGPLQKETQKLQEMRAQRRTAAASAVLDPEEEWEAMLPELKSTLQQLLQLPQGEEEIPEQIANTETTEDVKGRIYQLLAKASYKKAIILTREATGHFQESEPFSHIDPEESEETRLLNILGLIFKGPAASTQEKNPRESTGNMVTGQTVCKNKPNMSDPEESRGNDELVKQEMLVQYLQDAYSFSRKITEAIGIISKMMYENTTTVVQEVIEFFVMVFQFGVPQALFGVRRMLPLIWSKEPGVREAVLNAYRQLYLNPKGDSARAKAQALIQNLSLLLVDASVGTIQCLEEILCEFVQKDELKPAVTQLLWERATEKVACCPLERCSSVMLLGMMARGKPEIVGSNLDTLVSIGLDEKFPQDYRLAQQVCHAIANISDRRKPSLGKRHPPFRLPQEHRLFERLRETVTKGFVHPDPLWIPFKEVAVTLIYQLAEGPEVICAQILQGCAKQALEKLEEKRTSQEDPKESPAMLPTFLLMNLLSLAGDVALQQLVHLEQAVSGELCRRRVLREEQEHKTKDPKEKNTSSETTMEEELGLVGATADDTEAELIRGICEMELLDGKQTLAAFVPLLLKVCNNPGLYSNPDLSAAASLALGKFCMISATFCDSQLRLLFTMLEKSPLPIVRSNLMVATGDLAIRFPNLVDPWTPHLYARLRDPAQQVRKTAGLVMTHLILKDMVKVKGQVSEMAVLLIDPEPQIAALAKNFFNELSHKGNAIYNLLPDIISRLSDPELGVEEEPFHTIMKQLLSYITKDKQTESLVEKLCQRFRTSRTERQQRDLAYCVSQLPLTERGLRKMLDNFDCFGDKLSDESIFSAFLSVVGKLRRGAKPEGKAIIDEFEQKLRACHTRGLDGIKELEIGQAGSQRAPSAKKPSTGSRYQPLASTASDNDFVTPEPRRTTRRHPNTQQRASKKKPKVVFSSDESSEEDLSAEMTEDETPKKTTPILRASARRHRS
# UniProt Q8WUM0, sequence (Q8WUM0 whole entry, looked up): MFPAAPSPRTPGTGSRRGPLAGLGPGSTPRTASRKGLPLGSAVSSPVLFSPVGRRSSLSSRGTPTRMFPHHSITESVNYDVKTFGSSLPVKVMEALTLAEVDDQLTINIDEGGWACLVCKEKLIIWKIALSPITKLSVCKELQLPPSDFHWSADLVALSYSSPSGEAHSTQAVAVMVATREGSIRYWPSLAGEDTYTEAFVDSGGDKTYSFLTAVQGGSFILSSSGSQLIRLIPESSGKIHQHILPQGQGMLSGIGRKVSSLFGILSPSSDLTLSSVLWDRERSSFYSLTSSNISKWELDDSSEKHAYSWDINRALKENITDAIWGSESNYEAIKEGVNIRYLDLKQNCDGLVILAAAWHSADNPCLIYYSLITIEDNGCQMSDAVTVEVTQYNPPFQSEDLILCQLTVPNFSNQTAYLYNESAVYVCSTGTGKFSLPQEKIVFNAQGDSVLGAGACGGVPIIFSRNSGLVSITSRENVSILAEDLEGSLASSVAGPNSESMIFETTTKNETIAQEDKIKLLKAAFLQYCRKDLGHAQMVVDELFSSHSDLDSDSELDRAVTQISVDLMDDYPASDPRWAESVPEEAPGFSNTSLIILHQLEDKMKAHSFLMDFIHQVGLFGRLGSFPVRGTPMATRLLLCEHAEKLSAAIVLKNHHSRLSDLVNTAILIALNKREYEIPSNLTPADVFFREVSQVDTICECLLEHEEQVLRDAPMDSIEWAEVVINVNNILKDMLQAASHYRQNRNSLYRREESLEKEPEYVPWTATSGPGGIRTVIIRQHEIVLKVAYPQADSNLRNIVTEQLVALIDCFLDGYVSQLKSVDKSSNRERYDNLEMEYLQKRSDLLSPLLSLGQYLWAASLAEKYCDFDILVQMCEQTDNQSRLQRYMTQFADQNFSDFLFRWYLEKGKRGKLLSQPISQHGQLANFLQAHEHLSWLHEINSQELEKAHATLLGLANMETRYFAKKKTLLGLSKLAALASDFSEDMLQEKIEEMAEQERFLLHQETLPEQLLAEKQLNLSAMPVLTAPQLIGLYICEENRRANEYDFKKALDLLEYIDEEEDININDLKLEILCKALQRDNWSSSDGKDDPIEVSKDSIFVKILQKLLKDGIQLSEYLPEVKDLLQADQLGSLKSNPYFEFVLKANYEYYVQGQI
# UniProt P52179, sequence (P52179 whole entry, looked up): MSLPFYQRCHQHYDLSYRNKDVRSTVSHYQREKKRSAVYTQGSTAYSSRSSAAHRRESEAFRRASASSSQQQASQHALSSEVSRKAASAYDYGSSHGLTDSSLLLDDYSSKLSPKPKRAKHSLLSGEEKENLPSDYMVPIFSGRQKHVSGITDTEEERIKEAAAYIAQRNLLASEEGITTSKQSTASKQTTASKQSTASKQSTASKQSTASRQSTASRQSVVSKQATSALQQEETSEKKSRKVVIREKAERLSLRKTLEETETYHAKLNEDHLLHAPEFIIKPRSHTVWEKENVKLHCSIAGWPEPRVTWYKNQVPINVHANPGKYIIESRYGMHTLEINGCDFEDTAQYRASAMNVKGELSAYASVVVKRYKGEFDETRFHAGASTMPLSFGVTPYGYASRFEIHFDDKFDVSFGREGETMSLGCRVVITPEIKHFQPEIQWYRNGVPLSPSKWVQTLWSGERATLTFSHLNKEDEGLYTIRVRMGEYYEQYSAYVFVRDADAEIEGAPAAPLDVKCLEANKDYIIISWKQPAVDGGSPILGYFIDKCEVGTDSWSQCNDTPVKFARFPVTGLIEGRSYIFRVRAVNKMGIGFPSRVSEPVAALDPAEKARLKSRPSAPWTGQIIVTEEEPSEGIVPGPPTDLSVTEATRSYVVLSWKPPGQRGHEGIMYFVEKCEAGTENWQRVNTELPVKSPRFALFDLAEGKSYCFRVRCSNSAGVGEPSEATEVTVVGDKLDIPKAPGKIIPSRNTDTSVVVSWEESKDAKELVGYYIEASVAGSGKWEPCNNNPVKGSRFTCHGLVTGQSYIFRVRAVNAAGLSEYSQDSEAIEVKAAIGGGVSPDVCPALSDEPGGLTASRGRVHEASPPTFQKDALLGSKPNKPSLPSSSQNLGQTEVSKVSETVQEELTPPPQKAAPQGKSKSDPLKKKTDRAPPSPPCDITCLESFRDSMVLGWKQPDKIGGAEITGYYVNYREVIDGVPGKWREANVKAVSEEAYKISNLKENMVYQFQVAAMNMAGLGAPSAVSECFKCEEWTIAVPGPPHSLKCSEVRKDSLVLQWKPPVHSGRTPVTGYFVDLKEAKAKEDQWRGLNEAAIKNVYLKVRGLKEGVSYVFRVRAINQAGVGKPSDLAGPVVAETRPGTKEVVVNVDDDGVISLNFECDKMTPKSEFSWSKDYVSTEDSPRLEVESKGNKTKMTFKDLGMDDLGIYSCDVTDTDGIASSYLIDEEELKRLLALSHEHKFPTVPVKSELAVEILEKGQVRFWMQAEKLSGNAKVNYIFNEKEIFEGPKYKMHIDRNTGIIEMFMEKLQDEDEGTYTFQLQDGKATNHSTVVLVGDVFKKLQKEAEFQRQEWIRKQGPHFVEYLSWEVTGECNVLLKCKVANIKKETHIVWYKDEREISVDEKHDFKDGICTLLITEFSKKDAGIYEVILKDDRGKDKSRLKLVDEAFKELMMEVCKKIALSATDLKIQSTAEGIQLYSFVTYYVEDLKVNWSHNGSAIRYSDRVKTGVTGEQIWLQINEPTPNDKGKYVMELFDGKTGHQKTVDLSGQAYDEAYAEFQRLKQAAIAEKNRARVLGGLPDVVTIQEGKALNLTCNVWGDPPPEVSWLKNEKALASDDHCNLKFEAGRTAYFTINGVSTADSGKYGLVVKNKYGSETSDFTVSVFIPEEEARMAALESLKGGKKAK
# UniProt Q9NZT2, sequence (Q9NZT2 whole entry, looked up): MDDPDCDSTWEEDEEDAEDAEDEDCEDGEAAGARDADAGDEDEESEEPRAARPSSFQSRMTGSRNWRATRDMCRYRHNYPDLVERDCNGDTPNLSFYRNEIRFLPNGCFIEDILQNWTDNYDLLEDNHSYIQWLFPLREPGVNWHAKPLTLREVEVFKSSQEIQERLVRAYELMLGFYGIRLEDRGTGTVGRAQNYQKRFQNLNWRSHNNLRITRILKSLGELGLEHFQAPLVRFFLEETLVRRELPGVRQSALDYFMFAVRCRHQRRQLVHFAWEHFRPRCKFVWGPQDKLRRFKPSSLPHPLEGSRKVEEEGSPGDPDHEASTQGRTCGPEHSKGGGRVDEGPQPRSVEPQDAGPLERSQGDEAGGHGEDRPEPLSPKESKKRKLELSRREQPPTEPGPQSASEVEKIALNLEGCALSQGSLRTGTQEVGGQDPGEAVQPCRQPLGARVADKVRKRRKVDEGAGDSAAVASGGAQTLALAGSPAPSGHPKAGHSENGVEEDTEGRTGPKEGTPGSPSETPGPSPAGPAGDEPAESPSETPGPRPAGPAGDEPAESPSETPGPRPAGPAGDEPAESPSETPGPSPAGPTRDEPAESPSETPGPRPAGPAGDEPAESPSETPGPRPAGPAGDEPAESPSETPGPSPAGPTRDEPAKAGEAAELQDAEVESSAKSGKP
Target,log2 fold change (ibrutinib),log2 fold change [1],log2 fold change (ralimetinib),log2 fold change [2],log2 fold change [3],log2 fold change [4],log2 fold change [5],log2 fold change [6],log2 fold change [7],log2 fold change [8],log2 fold change (vemurafenib),log2 fold change [9],log2 fold change (barasertib),log2 fold change [10],log2 fold change (volasertib),log2 fold change [11],log2 fold change [12],log2 fold change [13],log2 fold change (saracatinib),log2 fold change (sotrastaurin)
NT5DC2 isoform 2 (UniProt Q9H857),0,-0.066,-0.015,-0.026,0,-0.002,-0.015,0.008,0.04,-0.025,0,0.069,0.001,0.011,-0.028,-0.01,0.034,0.03,-0.017,0.117
PAXBP1 (UniProt Q9Y5B6),-0.004,0.019,0.027,-0.015,0.006,-0.024,0.007,-0.007,0.077,0.032,0.072,0.006,0.07,-0.008,-0.058,0.042,0.043,0.004,0.02,0.025
PAFAH1B3 (UniProt Q15102),0.073,-0.004,0.003,-0.01,0.015,-0.026,0.014,-0.002,0.02,0.006,-0.008,0.002,0.119,-0.061,-0.067,0.031,-0.04,-0.021,0.013,-0.009
MTHFD1L (UniProt B7ZM99),-0.034,-0.014,0.004,0.011,-0.007,-0.005,-0.006,0.033,0.02,-0.023,0.01,0,-0.033,-0.111,-0.002,0.019,-0.013,-0.056,0.004,0.036
NFIC (UniProt P08651),-0.019,0.014,0.009,-0.058,0.235,-0.038,-0.044,0.049,0.04,-0.082,-0.071,0.014,-0.106,0.101,-0.001,-0.01,-0.453 (active),0.055,0.049,-0.01
NIPBL (UniProt Q6KC79),0.026,0.008,0.035,-0.016,0.036,0.007,-0.025,-0.03,-0.044,0.021,-0.015,0.091,0.017,-0.081,-0.048,0.04,-0.004,-0.042,-0.001,0.004
NCOR1 (UniProt O75376),0.002,0.015,0.021,-0.033,0.014,0.026,-0.026,0,-0.006,-0.005,-0.005,-0.01,0.018,0.043,0.002,-0.014,-0.002,-0.033,0.006,0.006
MYOM1 (UniProt P52179),-0.017,0.016,0.254,0.026,-0.017,0.011,-0.156,0.052,-0.083,-0.025,0.015,-0.082,0.021,0.049,0.123,-0.356,-0.185,0.088,-0.086,-0.163
NUP133 (UniProt Q8WUM0),0.016,-0.015,0.006,0.045,-0.01,0.064,-0.02,0.01,0.009,-0.002,0.009,0.014,0.01,-0.028,-0.081,0.05,-0.047,0.04,0.014,0.038
MVB12A (UniProt Q96EY5),0.049,0.009,-0.008,0.001,-0.003,-0.015,0.033,-0.015,0.043,0.02,-0.017,0.005,-0.04,0.094,-0.001,0.03,0.009,-0.001,0.015,0.01
OGFR (UniProt Q9NZT2),-0.012,0.02,0.007,-0.011,-0.008,0.001,-0.016,-0.027,-0.003,0.002,-0.033,0.025,0.003,-0.012,-0.067,0.004,0.12,-0.039,0.022,0.053
PANK1 (UniProt Q8TE04),-0.031,-0.007,0.04,-0.003,-0.079,0.045,-0.068,-0.035,-0.025,0.064,0.086,0.036,0.097,-0.231,-0.063,0.056,0.226,-0.253,0,0.052
NCAPD2 (UniProt Q15021),-0.019,-0.019,0.03,-0.012,-0.031,0.022,-0.003,0.016,0.036,-0.005,0.025,0.014,0.016,-0.027,-0.057,0.022,-0.037,-0.055,0.006,0.021
NOB1 (UniProt Q9ULX3),-0.005,0.018,-0.028,0.014,0.013,-0.001,-0.046,0.03,0.019,0.004,-0.002,0.032,-0.053,-0.045,-0.02,-0.003,0.274 (active),-0.102,0.018,-0.009
NUDT5 (UniProt Q9UKK9),0.059,-0.008,-0.047,-0.05,-0.047,-0.007,-0.002,0.006,-0.014,-0.042,-0.019,-0.001,-0.042,0.043,0.015,-0.054,-0.267,0.27 (active),-0.022,0.034

# Reference: the supplement of paper PMC10849652
